The list is not random: actives were taken first. Their share in the collection is about 1.2%.
L3MBTL1 block: qHTS Assay for the Inhibitors of L3MBTL1; Lethal(3)malignant brain tumor-like protein 1 (Homo sapiens), Q9Y468; AlphaScreen L3MBTL1–H3K9me1 peptide binding; Potency, µM (top dose mostly 57.1 µM), usual class: inhibitors; 230,000 compounds, 0.66% hits; AID 485360, 2010; note: nearly all actives have a fitted effect of over 60% in size
Target sequence (Q9Y468 whole entry, looked up): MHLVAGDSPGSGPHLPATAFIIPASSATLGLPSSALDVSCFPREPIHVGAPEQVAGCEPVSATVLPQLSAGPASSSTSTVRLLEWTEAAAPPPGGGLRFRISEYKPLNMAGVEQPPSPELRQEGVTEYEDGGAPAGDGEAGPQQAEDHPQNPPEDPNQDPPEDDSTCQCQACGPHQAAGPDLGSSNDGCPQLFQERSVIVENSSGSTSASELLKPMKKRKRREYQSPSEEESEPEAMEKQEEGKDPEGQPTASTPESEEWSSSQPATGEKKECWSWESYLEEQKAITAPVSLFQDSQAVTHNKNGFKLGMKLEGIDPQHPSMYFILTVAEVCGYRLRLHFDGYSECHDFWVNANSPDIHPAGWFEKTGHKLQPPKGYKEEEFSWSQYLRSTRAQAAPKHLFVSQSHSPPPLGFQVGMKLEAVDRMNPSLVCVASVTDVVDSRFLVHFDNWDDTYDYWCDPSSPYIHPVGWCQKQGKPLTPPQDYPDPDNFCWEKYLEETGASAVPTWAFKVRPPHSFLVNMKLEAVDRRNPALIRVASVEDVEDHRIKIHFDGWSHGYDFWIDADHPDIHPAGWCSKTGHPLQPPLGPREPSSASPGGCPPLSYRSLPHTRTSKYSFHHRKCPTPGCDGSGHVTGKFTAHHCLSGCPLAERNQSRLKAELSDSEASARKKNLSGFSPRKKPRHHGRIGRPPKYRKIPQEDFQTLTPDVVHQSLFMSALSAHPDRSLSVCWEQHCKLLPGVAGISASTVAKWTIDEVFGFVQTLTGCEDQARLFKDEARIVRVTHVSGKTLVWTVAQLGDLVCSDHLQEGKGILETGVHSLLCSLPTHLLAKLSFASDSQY
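Read-out is AlphaScreen signal from streptavidin donor and nickel chelate acceptor beads (10 ug/mL final each) bridging L3MBTL1 (50 nM) and biotinylated K9-monomethylated H3(1-15) peptide (75 nM), after 30 min compound exposure at room temperature.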
Six1-Eya2 inh: qHTS Assay for Inhibitors of the Six1/Eya2 Interaction. Homeobox protein SIX1 (Homo sapiens) + Protein phosphatase EYA2 (Homo sapiens), …. AlphaScreen GST-Six1/His-Eya2 binding, biochemical; stronger effect = lower value. activity change, % (no concentration beside the values). 360,000 compounds, 0.56% hits. AID 651725, 2012; in the data active = activity change below about -65%; inconclusive = mostly about -30% to -63%
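AlphaScreen with GST-Six1 and His-Eya2 (5X mix: 250 nM and 500 nM), glutathione donor and nickel acceptor beads; buffer 50 mM Tris pH 8.0, 300 mM NaCl, 1 mM TCEP; 1 h at 37 C in the dark.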
uPA surface inh: qHTS for Inhibitors of Cell Surface uPA Generation | cell surface uPA generation assay, qHTS | Potency, µM (doses to about 38.3 µM), usual class: inhibitors | 330,000 compounds, 0.31% hits | AID 540303, 2011; active = well fitted inhibition curve with a large enough effect; inconclusive = small, poorly fitted or top-dose-only effect; inactive = no such curve, though single readings can be large or run the other way; tested in mouse RAW 264.7 cells; note: nearly all actives have a fitted effect of over 55% in size
USP2a block: qHTS Assay for Inhibitors of Ubiquitin-specific Protease USP2a Using CHOP2 as the Reporter. Ubiquitin carboxyl-terminal hydrolase 2 (Homo sapiens), O75604. USP2 core, Ub-CHOP2 coupled fluorogenic reporter, 485/531. Potency, µM (highest dose often 38.3 µM), actives largely listed as inhibitors. 330,000 compounds, 0.01% hits
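Cell-free coupled assay: 10nM USP2 core preincubated 30min RT with compound in Tris-HCl pH 8.0/CaCl2/CHAPS buffer, then 25nM Ub-CHOP2 and 25nM reporter substrate; fluorescence (Ex 485/Em 531) read after 60min RT, normalized to NEM inhibition, concentration-response curves fitted.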
CtBP-E1A inh: qHTS Assay for Inhibitors of the CtBP/E1A Interaction; activity change, % (no concentration beside the values); CtBP / adenovirus E1A interaction (AlphaScreen); AlphaScreen GST-E1A/His-CtBP binding, 1536-well; stronger effect = lower value; 340,000 compounds, 0.49% hits; in the data active = activity change below about -65%; inconclusive = mostly about -30% to -63%
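In 5 uL wells, 23 nL compound meets equimolar GST-E1A and His-CtBP (5X stock 125 nM each) for 2 h, 37 °C. Beads (5X, 50 ug/mL) then 1 h, 37 °C, dark.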
Eya2 phos inh: qHTS Assay for Inhibitors of the Phosphatase Activity of Eya2 | 330,000 compounds, 0.006% hits | AID 488837, 2010 | Potency, µM (doses to about 76.9 µM), usual class: inhibitors | recombinant Eya2, OMFP fluorescence dephosphorylation (OMFP is methylfluorescein phosphate)
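Eya2 protein (added as 0.2 uM solution) was preincubated with compound for 10 min at ambient temperature in 50 mM HEPES pH 7.5, 50 mM NaCl, 5 uM MgCl2, 0.05% BSA, 1 mM DTT. OMFP (added at 50 uM) then reacted 10 min; fluorescence read at 485/525 nm.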
Large screens that a line does not name were inactive. Unless noted, calls come from the whole dose curve; as a rule, active = well fitted curve in the direction sought with a large enough effect; inconclusive = small, poorly fitted or top-dose-only effect, or another doubt; inactive = no such curve, though single readings can be large; an effect the other way counts as inactive or inconclusive.

Cc1cc(C(F)(F)F)nc(SCCN2CCCCC2)c1C#N	none
Cc1ccc(S(=O)(=O)N(C)c2ccc3sc(C)nc3c2)cc1	uPA surface inh inconclusive
O=C(COC(=O)CCNS(=O)(=O)c1ccccc1F)Nc1nnc(-c2ccccc2)o1	none
CC(=O)Oc1ccc2c(c1)Oc1cc(OC(C)=O)ccc1C21OC(=O)c2ccccc21	Six1-Eya2 inh -81.7, USP2a block inconclusive, Eya2 phos inh inconclusive
CCc1cccc(C)c1NC(=O)C1CCCN1C(=O)NCc1ccccc1 (centres undefined)	none (no result: L3MBTL1 block)
COc1ccc(-n2c(C)cc(C(=O)CN3C(=O)NC4(CCCc5sccc54)C3=O)c2C)cc1 (centres undefined)	uPA surface inh 11µM (no result: CtBP-E1A inh)
CN(C)S(=O)(=O)c1ccc(C(=O)Nc2nnc(-c3ccc4c(c3)CCCC4)o2)cc1	uPA surface inh 4.47µM
CC(C)(c1ccccc1)c1ccc(OCC2CO2)cc1 (centres undefined)	none (no result: L3MBTL1 block)
Cc1nnc2sc(-c3cccc(F)c3)nn2c1=O	none (no result: L3MBTL1 block)
CN(CC(=O)Nc1cccc(F)c1)C(=O)c1ccc2c(c1)CC(c1ccccc1)OC2=O (centres undefined)	uPA surface inh 4µM
COc1ccc(CCn2c(N)c(C#N)c3nc4ccccc4nc32)cc1OC	Six1-Eya2 inh -65, CtBP-E1A inh -69
Nc1ccc(N2CCCCCC2)cc1	L3MBTL1 block 18µM (no result: Six1-Eya2 inh, uPA surface inh, CtBP-E1A inh)
Cc1ccc(Nc2nnc(SCc3cc(=O)n4cc(C)ccc4n3)s2)cc1	CtBP-E1A inh -67
O=C1C(=Cc2ccco2)C(=O)c2ccccc21	L3MBTL1 block inconclusive
COc1ccccc1Nc1cc2cc(Br)ccc2c(=O)[nH]1	uPA surface inh 3.2µM (no result: L3MBTL1 block, USP2a block, Eya2 phos inh)
Cc1c(CC(=O)O)c(=O)oc2c(C)c3occ(-c4ccccc4)c3cc12	Six1-Eya2 inh -77.1 (no result: L3MBTL1 block)
COC(=O)C1=C(C)NC(=O)/C1=C\N(C)C	none (no result: L3MBTL1 block)
Oc1cc(-c2ccncc2)cc2cccnc12	L3MBTL1 block 7.08µM, uPA surface inh inconclusive (no result: Six1-Eya2 inh, CtBP-E1A inh)
CCN(CC)c1ccc(NC(=O)c2ccco2)cc1	none (no result: uPA surface inh)
COc1ccc(NC(=O)CCC(=O)Nc2cc(OC)c(NC(=O)c3cccs3)cc2OC)cc1	Six1-Eya2 inh -79, CtBP-E1A inh -79 (no result: L3MBTL1 block)
O=C(O)c1ccc(NS(=O)(=O)c2ccc3c(c2)C(=O)c2ccccc2C3=O)cc1	Six1-Eya2 inh -72, CtBP-E1A inh inconclusive
Oc1ccc(-c2nc3ccccc3s2)cc1	uPA surface inh 6.31µM
Oc1ccc(/C=N/N=C/c2ccc(O)cc2)cc1	none
COc1ccc(Nc2cc(O)c3ncccc3c2)cc1	L3MBTL1 block 31.6µM (no result: Six1-Eya2 inh, uPA surface inh, CtBP-E1A inh)
O=[N+]([O-])c1cccc2c(Cl)ccnc12	none
Cc1ccc(C(=O)NCCNS(=O)(=O)c2ccccc2)cn1	none (no result: L3MBTL1 block)
CC1OC1c1ccc(-c2ccc(C3OC3C)cc2)cc1 (centres undefined)	CtBP-E1A inh -86 (no result: L3MBTL1 block, USP2a block, Eya2 phos inh)
CCC(CC)C1C(C#N)=C(N)Oc2cc(C)oc(=O)c21 (centres undefined)	none (no result: L3MBTL1 block)
CCN(CC)c1ccc(/C=N/NC(=O)c2ccco2)c(O)c1	Six1-Eya2 inh -65, uPA surface inh inconclusive, CtBP-E1A inh inconclusive
C/C(=N/NC(=O)C1CCN(S(=O)(=O)c2ccc(C)cc2)CC1)c1cccc([N+](=O)[O-])c1	none
Cc1cc(F)ccc1S(=O)(=O)N1CCCOC1CNC(=O)C(=O)NCc1ccccn1 (centres undefined)	none (no result: L3MBTL1 block)
C=C1c2ccccc2O[C@H](C(=O)OCC)[C@H]1OC	none
CCN(CC)c1ccc(/C=N/NC(=O)c2ccco2)cc1	none
CN(C)CCCNc1cc(-c2ccccc2)nc2cc(-c3cccc(F)c3)nn12	uPA surface inh 5µM (no result: CtBP-E1A inh)
O=C(O)c1cccc(N2C(=O)c3cc([N+](=O)[O-])cc4cc([N+](=O)[O-])cc(c34)C2=O)c1	L3MBTL1 block 32µM, Six1-Eya2 inh -75, CtBP-E1A inh -68
C=CCOc1c(Cl)cc(CNc2ccc(N(C)C)cc2)cc1OC	L3MBTL1 block 13µM, Six1-Eya2 inh inconclusive, CtBP-E1A inh inconclusive (no result: uPA surface inh)
CCN(CC)c1ccc(NC(=S)NC(=O)c2ccco2)cc1	L3MBTL1 block inconclusive, Six1-Eya2 inh -70
CN(C)c1ccc(-c2cc(O)c3ncccc3c2)cc1	uPA surface inh inconclusive (no result: Six1-Eya2 inh, CtBP-E1A inh)
Cc1ccc(S(=O)(=O)n2nccc2-c2c(-c3ccc(Cl)cc3)noc2C)cc1	none
CCC(=O)Nc1cc(-c2nc3ncccc3o2)ccc1Cl	none
Nc1nc(N)c2cc(Sc3ccc4ccccc4c3)ccc2n1	uPA surface inh 2µM
O=C(O)CCC(=O)N1CCc2cc(S(=O)(=O)NCc3ccc(Cl)cc3)ccc21	none (no result: L3MBTL1 block)
N#Cc1c(SCC(=O)Nc2nccs2)sc2c(O)cc(=O)[nH]c12	Six1-Eya2 inh inconclusive, CtBP-E1A inh -69.8 (no result: L3MBTL1 block)
COc1ccc(Cn2c(N)c(C#N)c3nc4ccccc4nc32)cc1OC	none (no result: L3MBTL1 block)
COC(CN(C)C(=O)c1cn(C)c2ccc(S(=O)(=O)N(C)C3CCCCC3)cc2c1=O)OC	none (no result: L3MBTL1 block, CtBP-E1A inh)
Clc1ccccc1NN(Cc1ccncc1)c1ccccc1Cl	none (no result: L3MBTL1 block, uPA surface inh, USP2a block, Eya2 phos inh)
O=C(CCc1ccc(S(=O)(=O)N2CCOCC2)cc1)N/N=C/c1ccc(O)c(O)c1O	L3MBTL1 block 14µM, Six1-Eya2 inh -68, CtBP-E1A inh -73
Cc1ccc2c(c1)Oc1ccc(NC(=O)CCCl)cc1C(=O)N2	uPA surface inh 8.9µM (no result: CtBP-E1A inh)
